Assay results taken from PubChem BioAssay AID1851 (National Center for Advancing Translational Sciences (NCATS), 2009).
The whole screen tested about 16,000 compounds, of which about 4,000 (25%) were called active. Inconclusive results (about 26%) are left out. These entries were drawn from the full list. Unmarked numbers belong to inactive results. Calls come from the whole dose curve; as a rule, active = well fitted curve in the direction sought with a large enough effect; inconclusive = small, poorly fitted or top-dose-only effect, or effect the other way; inactive = no such curve, though single readings can be large or run the other way.

target: Cytochrome P450 2C9 (Homo sapiens) (UniProt P11712); assay: Cytochrome panel assay with activity outcomes; conditions: recombinant CYP, pro-luciferin dealkylation, luminescence, p450-cyp2c9; series mostly up to 57.1 µM; activity, negative = inhibition: at the top concentration
% is set by controls: 0 for no effect and ±100 for the full control effect.

Cytochrome P450 2C9 (Homo sapiens), sequence (P11712 whole entry, looked up): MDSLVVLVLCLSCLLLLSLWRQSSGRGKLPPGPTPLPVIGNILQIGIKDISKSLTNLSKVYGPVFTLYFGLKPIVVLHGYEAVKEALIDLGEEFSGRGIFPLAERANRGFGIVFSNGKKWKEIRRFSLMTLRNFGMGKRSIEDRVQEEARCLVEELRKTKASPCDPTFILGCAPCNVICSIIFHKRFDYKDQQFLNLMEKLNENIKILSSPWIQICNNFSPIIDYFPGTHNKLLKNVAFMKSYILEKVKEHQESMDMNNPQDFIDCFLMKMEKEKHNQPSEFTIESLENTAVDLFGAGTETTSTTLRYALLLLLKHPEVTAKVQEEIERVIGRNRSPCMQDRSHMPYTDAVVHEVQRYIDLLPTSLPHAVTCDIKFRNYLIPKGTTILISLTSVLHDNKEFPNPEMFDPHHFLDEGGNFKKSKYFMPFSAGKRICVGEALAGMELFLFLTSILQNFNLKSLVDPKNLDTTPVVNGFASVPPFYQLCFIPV

SMILES	activity, negative = inhibition	AC50
OC[C@@H](O)COc1cccc2ccccc12	-24.2%	
COC(=O)[C@@]1(Cc2ccccc2)[C@H]2c3cc(C(=O)N4CCCC4)n(Cc4c(CO)[nH]cc(C)c4=O)c3C[C@H]2CN1C(=O)c1ccccc1		1 µM (active)
CCOC(=O)NNC1CC(=O)N(c2ccc(OC)cc2)C1=O (configuration not stated)	-14.3%	
COc1ccccc1CNC(=O)C/C(C)=N/NC(=O)Cc1ccccc1	13.2%	
N=c1n(-c2ccccc2)c(O)cc(=O)n1-c1ccccc1	-18.2%	
COc1ccccc1-c1nccc(NCc2cccc(C)c2)n1	-8.67% [at 2.29 µM]	
Cc1ccc(NCCC(=O)c2ccc(Cl)cc2)cc1C	1.28%	
Cc1ccc(CNC(=O)Cc2csc(Nc3nc(=S)[nH]c4ccccc34)n2)cc1		0.891 µM (active)
O=C1C=C(NCCN2CCOCC2)CC(c2ccccc2)C1 (configuration not stated)	-16.6%	
Cc1ccc(C(C2C(=O)CC(C)(C)CC2=O)C2C(=O)CC(C)(C)CC2=O)s1		28.2 µM (active)
CC(=O)NCCc1ccc(O)c(O)c1	-8.63%	
COC(=O)CSc1nnc(C)n1-c1cccc(OC)c1	-19.6%	
S=C(Nc1ccccc1)Nc1ccc(OCc2ccccc2)cc1	-35.1%	
COc1cccc2c(=O)c(C(=O)NCc3cccs3)c[nH]c12		6.31 µM (active)
COc1cc2c(cc1OC)[C@H](c1ccccc1)CN(C)CC2	-23.8%	
COc1ccc(-c2nc(C#N)c(N3CCC(C(N)=O)CC3)o2)cc1OC	-30.1%	
O=C1c2ccccc2C(=O)c2c1ccc(C(=O)O)c2-c1ccc2ccccc2c1		1.58 µM (active)
COc1ccc(C(=O)N2CCC3(CCN(C(=O)Nc4cccc(F)c4)CC3)CC2)cc1	-1.3%	
CC1(C)S[C@@H]2[C@H](NC(=O)[C@H](C(=O)O)c3ccsc3)C(=O)N2[C@H]1C(=O)O		inactive
COc1ccc(CNc2nc3ccccc3n2Cc2ccccc2)cc1OC		8.91 µM (active)
CC(C)CO/N=C1/C[C@@H](O)[C@@H](O)[C@@H]2[C@@H]3C(=O)N(C[C@@H]4CCCO4)C(=O)[C@H]3CC[C@@H]12	18.7% [at 11.4 µM]	

SMILES	activity, negative = inhibition	AC50
CN(C)c1ccc(O)c2c1C[C@H]1C[C@H]3[C@@H](N(C)C)C(=O)C(C(N)=O)=C(O)[C@]3(O)C(=O)C1=C2O	-3.59% [at 25.6 µM]	
Cc1cccc(-c2c3c(=O)n(C)c(=O)n(C)c3cn2C2CCCCC2)c1		10 µM (active)
CCC(Sc1nc(=O)cc(N)n1CCc1ccccc1)C(=O)Nc1ccccc1C#N (configuration not stated)		2.51 µM (active)
C[C@]12CC[C@H]3c4ccc(O)cc4CC[C@@H]3[C@H]1C/C(=N/O)[C@H]2O	21.3% [at 11.4 µM]	
Cc1ccccc1-n1c(=O)cc(N2CC(C)OC(C)C2)[nH]c1=O (configuration not stated)	-1.49%	
CC(C)CC(=O)Nc1sc2c(c1C#N)CC(C)(C)NC2(C)C	-27.1%	
COc1ccc(C(=O)NC(=S)NNC(=O)CCc2ccccc2)cc1		2.82 µM (active)
O=C(O)[C@@H]1[C@@H]2C[C@H]3c4[nH]c5ccccc5c4CCN3C[C@@H]2CC[C@@H]1O	13.2% [at 25.6 µM]	
CC(=O)Nc1ccc(NC(=O)C2CCN(S(=O)(=O)c3cccc4nonc34)CC2)cc1	-16.4%	
CCC(=O)NC(=S)N1CCN(c2ccc([N+](=O)[O-])cc2Cl)CC1		inactive
CC(=O)/C=C/c1ccc2ccccc2n1	-7.35%	
CCOC(=O)C1=C(CSc2nc3ccccc3s2)NC(=O)NC1c1cccc([N+](=O)[O-])c1 (configuration not stated)		3.98 µM (active)
Cc1noc(C)c1-c1cc(Nc2ccccc2)ncn1	-12.1% [at 2.29 µM]	
O=C(c1ccc2c(c1)OCCO2)C1CCN(S(=O)(=O)c2ccccc2F)CC1	-25.3%	
Cc1nc(SCC(=O)c2ccc(Cl)s2)c2oc3ccccc3c2n1		0.447 µM (active)
COc1cccc(Nc2ncc3nc(CCc4ccccc4)c(=O)n(Cc4cccs4)c3n2)c1	11%	
O=C(O)/C=C\[C@H](O)c1ccc(Cl)cc1	-12.8%	
c1ncc(-c2ccoc2)c(NC2CC2)n1	5.65% [at 2.29 µM]	
Cc1ccc2nc(SCC(=O)Nc3nnc(SCC(N)=O)s3)[nH]c2c1		11.2 µM (active)
CCCN1CCN(CCCNC(=O)Cn2nc(-c3ccc(C)cc3)ccc2=O)CC1	-9.34%	
O=C(c1cccc(F)c1)N1CCC2(CC1)CCN(c1ccccc1)CC2	-28.2%	

SMILES	activity, negative = inhibition	AC50
COC(=O)[C@@]1(Cc2ccccc2)[C@H]2c3cc(C(=O)N4CCCC4)n(Cc4ccsc4Br)c3C[C@H]2CN1C(=O)c1ccccc1		2 µM (active)
C/C(=N\Nc1nnc(-c2ccccc2)c(-c2ccccc2)n1)c1cccc([N+](=O)[O-])c1		20 µM (active)
CN1CCN(c2ncc3nc(-c4ccc(Cl)cc4)c(=O)n(C4CC4)c3n2)CC1	1.45%	
COc1ccc(NC(=O)N2CCCC3(CCN(C(=O)c4csnn4)CC3)C2)cc1	5.13%	
COc1ccc(-n2c(=O)c(-c3cc(F)cc(F)c3)nc3cnc(N4CCNCC4)nc32)cc1	-19.9%	
CCCCCC/C(C)=C1/SC(=S)NC1=O		5.01 µM (active)
CCOc1c2ccc(C(=O)NCCCCc3ccccc3)cc2nn1CC		11.2 µM (active)
C[C@@H](C(=O)Nc1ccc2ccccc2c1)[C@@H]1C[C@@]1(C)[C@@H](NS(=O)(=O)c1ccc(-c2ccccc2)cc1)c1ccccc1	17.1%	
O=C(O)c1cc([N+](=O)[O-])ccc1NCCCc1ccccc1		0.501 µM (active)
O=S(=O)(N/N=C\C=C\c1ccccc1)c1ccc(Br)cc1		0.501 µM (active)
CCc1ccc(C(=O)N2CCC(c3nc4ccccc4s3)CC2)cc1		1.58 µM (active)
O=C(CCNC(=O)c1ccccc1)OCN1C(=O)c2ccccc2C1=O	-12.5%	
COCCNC(=O)c1onc(CSc2cccc(Cl)c2)c1C(=O)O		3.98 µM (active)
COC(=O)c1cc(NS(=O)(=O)c2ccc(N3CCCCC3)c([N+](=O)[O-])c2)cc(C(=O)OC)c1		0.631 µM (active)
O=S(=O)(c1ccccc1)N1CCC2(CCN(Cc3ccccc3)CC2)CC1	0.608%	
CCN1CCC[C@@H]1CNC(=O)c1cc(S(N)(=O)=O)ccc1OC	-0.608%	
Cc1ccc2nc(N/N=C\c3cccc(C)n3)cc(C)c2c1	7.2% [at 11.4 µM]	
COc1cccc(-c2cncnc2NCCN2CCOCC2)c1	1.81% [at 2.29 µM]	
Cc1c(Cl)cnc(NC(=O)COC(=O)CCS(=O)(=O)c2ccccc2)c1Cl	-33.3%	
CCOC(=O)NC(=O)CSc1nc2ccc(OCC)cc2[nH]1	-28.6%	
